Values joined by “and” are separate entries in the source; they are usually repeats but may differ in a detail not shown here. Equal entries are not always repeated. In all, about 360,000 compounds went through this assay and about 3,900 (1.1%) were called active. The entries come from a sample that favours actives as a whole. Values without a mark were called inactive.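 The calls were made as follows: active = mean replicate inhibition score of at least 50 and every replicate individually at or above 50; inconclusive = only one of the two criteria met; inactive = mean below 50 and not all replicates reaching 50.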
Experiment: blockers of JRFL envelope-mediated fusion – HeLa-JRFL effector, CEM21 target cells, luciferase, primary screen (AID 651610);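 also: 0% = plate neutral controls and 100% = maraviroc near 300 nM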
Conditions: HeLa-JRFL Env/CEM21 cell fusion, hits give high values

Structure (SMILES): C[C@@H]1CN([C@H](C)CO)C(=O)Cc2cc(NS(=O)(=O)c3cccs3)ccc2O[C@@H]1CN(C)C(=O)Nc1ccc(F)cc1
- inhibition (at 16.7 µM unless noted): -7.97%

Structure (SMILES): C[C@@H]1CN([C@H](C)CO)C(=O)c2cc(NC(=O)Nc3cccc4ccccc34)ccc2O[C@@H](C)CCCCO[C@H]1CN(C)S(=O)(=O)c1cccs1
- inhibition (at 16.7 µM unless noted): 15.1%

Structure (SMILES): CCCCCc1c(-c2cccc(Br)c2)ncn1CCc1ccccc1OC
- inhibition (at 16.7 µM unless noted): 11.9% [at 12.3 µM]

Structure (SMILES): CCCCCc1c(Cc2ccccc2)ncn1CCc1ccccc1OC
- inhibition (at 16.7 µM unless noted): 109% [at 12.3 µM] (active)

Structure (SMILES): CCCCCc1c(-c2ccc(OC)c(OC)c2)ncn1CCc1ccccc1OC
- inhibition (at 16.7 µM unless noted): 49.2% [at 12.3 µM]

Structure (SMILES): O=C(C[C@H]1C[C@H]2c3cc(NC(=O)CC4CC4)ccc3O[C@H]2[C@H](CO)O1)NCc1ccccc1
- inhibition (at 16.7 µM unless noted): 8.72%

Structure (SMILES): CC(=O)C1=C(C)N(Cc2ccc(Cl)cc2)C(=S)NC1c1ccc(F)cc1 (stereo not given)
- inhibition (at 16.7 µM unless noted): 62.3% [at 12.3 µM] (active)

Structure (SMILES): COC(=O)C1=C(C)N(Cc2ccc(F)cc2)C(=S)NC1c1cccc(Cl)c1 (stereo not given)
- inhibition (at 16.7 µM unless noted): 34.2% [at 12.3 µM]

Structure (SMILES): CC(=O)C1=C(C)N(Cc2ccccc2)C(=S)NC1c1cccc(Br)c1 (stereo not given)
- inhibition (at 16.7 µM unless noted): 0.027% [at 12.3 µM]

Structure (SMILES): C[C@@H]1CCCCO[C@@H](CN(C)S(=O)(=O)c2cccs2)[C@@H](C)CN([C@H](C)CO)C(=O)c2cc(NC(=O)Nc3ccc4c(c3)OCO4)ccc2O1
- inhibition (at 16.7 µM unless noted): 4.87%

Structure (SMILES): COCC(=O)Nc1ccc2c(c1)C(=O)N(C)C[C@H](OC)[C@@H](C)CN(C(=O)Cc1cccnc1)[C@@H](C)CO2
- inhibition (at 16.7 µM unless noted): 0.828%

Structure (SMILES): S=c1c2[nH]cnc2ncn1CCSc1ncnc2nc[nH]c12
- inhibition (at 16.7 µM unless noted): -6.63% [at 12.3 µM]

Structure (SMILES): CCc1ccc(N(CC)c2ncnc3nc[nH]c23)cc1
- inhibition (at 16.7 µM unless noted): 55.5% [at 12.3 µM] (active)

Structure (SMILES): CCC(=O)N1[C@H](C(=O)NCc2ccc(F)cc2)[C@@H](CO)[C@@H]2Cn3c(ccc(C4=CCCCC4)c3=O)[C@@H]21
- inhibition (at 16.7 µM unless noted): 22.3%

Structure (SMILES): C[C@@H]1CCCCO[C@@H](CN(C)Cc2ccncc2)[C@@H](C)CN([C@@H](C)CO)C(=O)c2cc(N(C)C)ccc2O1
- inhibition (at 16.7 µM unless noted): 12.4%

Structure (SMILES): Brc1ccc2ncnc(NCc3cccnc3)c2c1
- inhibition (at 16.7 µM unless noted): 43.2% [at 12.3 µM]

Structure (SMILES): C=CCNc1ncnc2ccc(Br)cc12
- inhibition (at 12.3 µM): 92.8% (active)
- inhibition (at 16.7 µM): 9.63% and 27.5%

Structure (SMILES): O=C(O)CCCCCNc1ncnc2ccc(Br)cc12
- inhibition (at 16.7 µM unless noted): 26.9% [at 12.3 µM]

Structure (SMILES): CN1CCN(C(=O)C[C@H]2C[C@H]3c4cc(NC(=O)Nc5ccccc5F)ccc4O[C@H]3[C@H](CO)O2)CC1
- inhibition (at 16.7 µM unless noted): -13.6%

Structure (SMILES): COc1ccccc1CNC(=O)C[C@@H]1C[C@@H]2c3cc(NC(=O)C4CCOCC4)ccc3O[C@@H]2[C@@H](CO)O1
- inhibition (at 16.7 µM unless noted): -2.64%

Structure (SMILES): Cn1c(CN2CCOCC2)nc2cc(NC(=O)c3ccc(Cl)cc3)ccc21
- inhibition (at 16.7 µM unless noted): 66.4% [at 12.3 µM] (active)

Structure (SMILES): CCOC(=O)N1CCN(Cc2nc3cc(NC(C)=O)ccc3n2C)CC1
- inhibition (at 16.7 µM unless noted): 9.8% [at 12.3 µM]

Structure (SMILES): O=C(Nc1ccc(CN2CCOCC2)cc1)c1cc(Cl)ccc1Cl
- inhibition (at 16.7 µM unless noted): -16% [at 12.3 µM]

Structure (SMILES): CNC[C@@H]1Oc2cc(-c3ccccc3OC)ccc2S(=O)(=O)N([C@@H](C)CO)C[C@H]1C
- inhibition (at 16.7 µM unless noted): -40.9%

Structure (SMILES): CCCNC(=O)N(C)C[C@H]1Oc2cc(-c3ccncc3)ccc2S(=O)(=O)N([C@H](C)CO)C[C@H]1C
- inhibition (at 16.7 µM unless noted): -10.2%

Structure (SMILES): CC(=O)c1c(C)[nH]c(C(=O)OCC(=O)NCCC(C)C)c1C
- inhibition (at 16.7 µM unless noted): 38.2% [at 12.3 µM]

Structure (SMILES): CC(=O)c1c(C)[nH]c(C(=O)OCC(=O)Nc2c(C)cccc2C)c1C
- inhibition (at 16.7 µM unless noted): 76.4% [at 12.3 µM] (active)

Structure (SMILES): CC(=O)c1c(C)[nH]c(C(=O)OCC(=O)Nc2cc(S(=O)(=O)N3CCCCC3)ccc2C)c1C
- inhibition (at 16.7 µM unless noted): 0.591% [at 12.3 µM]

Structure (SMILES): CO[C@@H]1CN(C)C(=O)c2cc(NS(=O)(=O)c3ccccc3C)ccc2OC[C@@H](C)N(S(C)(=O)=O)C[C@@H]1C
- inhibition (at 16.7 µM unless noted): 23.9%

Structure (SMILES): C[C@@H]1CN([C@@H](C)CO)C(=O)c2cc(-c3ccccc3F)cnc2O[C@@H]1CN(C)Cc1cccc(F)c1
- inhibition (at 16.7 µM unless noted): 6.32%

Structure (SMILES): Cc1cccc(C)c1NC(=O)CN1CCN(c2ccc(F)cc2)CC1
- inhibition (at 16.7 µM unless noted): -17.6% [at 12.3 µM]

Structure (SMILES): CC1CCCC(C)N1C(=O)CN1CCN(c2nc(-c3ccc(F)cc3)cs2)CC1 (stereo not given)
- inhibition (at 16.7 µM unless noted): 57.8% [at 12.3 µM] (active)

Structure (SMILES): O=C(COC(=O)C1CCCO1)Nc1nc(-c2ccc(F)cc2)cs1 (stereo not given)
- inhibition (at 16.7 µM unless noted): -32.6% [at 12.3 µM]

Structure (SMILES): C[C@@H]1CN([C@@H](C)CO)S(=O)(=O)c2ccc(C#Cc3ccccc3F)cc2O[C@H]1CN(C)C(=O)c1ccc2c(c1)OCO2
- inhibition (at 16.7 µM unless noted): 48.7%

Structure (SMILES): CCC(=O)N(C)C[C@@H]1Oc2cc(C#Cc3cccnc3)ccc2S(=O)(=O)N([C@H](C)CO)C[C@@H]1C
- inhibition (at 16.7 µM unless noted): 19.7%

Structure (SMILES): CNC(=O)C[C@@H]1CC[C@@H]2[C@H](COc3ccc(NC(=O)c4cccs4)cc3C(=O)N2C)O1
- inhibition (at 16.7 µM unless noted): 0.696%

Structure (SMILES): CCN1C(=O)[C@@H]2[C@@H](c3ccc(-c4cccc(Cl)c4)cc3)N3CCC[C@@]3(C(=O)OC)[C@@H]2C1=O
- inhibition (at 16.7 µM unless noted): -3.1% [at 12.3 µM]

Structure (SMILES): CCN1C(=O)[C@@H]2[C@@H](c3ccc(-c4ccccc4)cc3)N3CCCC[C@@]3(C(=O)OC)[C@@H]2C1=O
- inhibition (at 16.7 µM unless noted): -3.15% [at 12.3 µM]

Structure (SMILES): CCN1C(=O)[C@@H]2[C@@H](c3ccc(-c4ccc(OC)cc4)c(OC)c3)N3CCC[C@@]3(C(=O)OC)[C@@H]2C1=O
- inhibition (at 16.7 µM unless noted): -5% [at 12.3 µM]

Structure (SMILES): CCCCCCSc1ccc([C@@H]2[C@@H]3C(=O)N(CC)C(=O)[C@@H]3[C@]3(C(=O)OC)CCCCN23)cc1OC
- inhibition (at 16.7 µM unless noted): 73.2% [at 12.3 µM] (active)

Structure (SMILES): CCOC(=O)C(Cc1ccccc1)NC(=O)CCC(=O)c1ccc(OC)cc1 (stereo not given)
- inhibition (at 16.7 µM unless noted): 4.22% [at 12.3 µM]

Structure (SMILES): CCOC(=O)C1=C(c2ccc(OC)cc2)C(=O)c2ccccc2C1=O
- inhibition (at 16.7 µM unless noted): 74.3% [at 12.3 µM] (active)

Structure (SMILES): CCCCCCSc1ccc([C@@H]2[C@H]3C(=O)N(CC)C(=O)[C@H]3[C@]3(C(=O)OC)CCCCN23)cc1
- inhibition (at 16.7 µM unless noted): 8.61% [at 12.3 µM]

Structure (SMILES): COc1ccc(NC(=O)Nc2ccc3c(c2)C(=O)N([C@@H](C)CO)C[C@@H](C)[C@H](CN(C)C(=O)NC(C)C)OCCCC[C@H](C)O3)cc1
- inhibition (at 16.7 µM unless noted): 11.6%

Structure (SMILES): CO[C@H]1CN(C)C(=O)c2cc(NS(=O)(=O)c3ccccc3)ccc2OC[C@H](C)N(C)C[C@@H]1C
- inhibition (at 16.7 µM unless noted): 5.07%

Structure (SMILES): CC(=O)N[C@H]1CC[C@H](CCNC(=O)C2CC2)O[C@H]1CO
- inhibition (at 16.7 µM unless noted): -15.4%

Structure (SMILES): CCOC(=O)C(Cc1ccc(N)cc1)N1C(=O)c2ccccc2C1=O (stereo not given)
- inhibition (at 16.7 µM unless noted): 6.82% [at 12.3 µM]

Structure (SMILES): CNC[C@H]1Oc2cc(-c3cccnc3)ccc2S(=O)(=O)N([C@@H](C)CO)C[C@H]1C
- inhibition (at 16.7 µM unless noted): -16.2%

Structure (SMILES): COC(=O)[C@@]12CCCN1[C@H](c1ccc(-c3ccc(F)cc3)c(OC)c1)[C@H]1C(=O)N(C)C(=O)[C@H]12
- inhibition (at 16.7 µM unless noted): 71.6% [at 12.3 µM] (active)

Reference: PubChem BioAssay AID651610 (Broad Institute, 2012)
